# From PubChem BioAssay
# IMPase cell inh – IMPase inhibition in cells; P97697; CHO-M1 cells, IP1 accumulation, HTRF TR-FRET ratio; inhibition (IP1 accumulation), % at 46.1 µM; 120,000 tested, under 10 active; AID 901; active = well fitted curve in the direction sought with a large enough effect in the signal ratio, not every such curve was filed as active; inconclusive = small, poorly fitted or top-dose-only effect, or a change in a side signal; inactive = no such curve, though single readings can be large or run the other way; the % refers to the signal ratio;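 also: cells stimulated with carbachol in lithium chloride buffer; plate controls were DMSO basal wells for no effect and reference inhibitor wells for full effect; higher means more IMPase inhibition seen as more IP1 and lower FRET ratio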
#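 Cellular IMPase inhibition is scored as a rise in cytosolic IP1, detected by competitive TR-FRET between d2-labelled IP1 and a europium anti-IP1 antibody. M1-expressing CHO cells were stimulated with carbachol for 30 min at 37C, with lithium (50 mM LiCl) present in the buffer.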
# IMPase Li inh – membrane-permeable IMPase blocker, potentiated with lithium | CHO-M1 cells, IP1 TR-FRET (IP-One), carbachol + lithium | Potency, µM (series often up to 59.4 µM), for the others: at the highest dose activity, negative = IMPase inhibition, hits mostly inhibitors | 0.35% of 210,000 active | AID 1457;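 also: IP1 builds up when IMPase is blocked and the TR-FRET signal falls; potency is read from the fitted curve at half-maximal effect; plate controls were basal vehicle for no effect and high inhibitor control for full effect; nearly all actives have a fitted effect of over 50% in size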
#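 Readout is a homogeneous TR-FRET IP1 immunoassay (Ex 320, Em 665 and 620), where raised cytosolic IP1 lowers signal. Cells were CHO-M1 treated 30 min at 37C with test compounds plus a little lithium; AC50 values came from Hill-equation fitting.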
# ALOX12 inhib – inhibitors of human 12-lipoxygenase (ALOX12); Potency, µM (top dose mostly 57.1 µM), without a hit: at the top dose activity change, negative = inhibition, hits mostly inhibitors; purified 12-hLO, xylenol orange hydroperoxide absorbance; AID 1452; 0.12% of 150,000 active; also: potency is read from the fitted curve at half-maximal effect; nearly all actives have a fitted effect of over 55% in size
#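 Hydroperoxide formation by human 12-lipoxygenase from 40 uM arachidonic acid was followed colorimetrically via ferric-xylenol orange complex, using the 573/405 nm absorbance ratio. Enzyme concentration was 150 nM, with 30 min reaction at room temperature.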
# 15-hLO-2 inh – 15-hLO-2 (ALOX15B) enzyme inhibition | O15296 | purified 15hLO-2, xylenol orange hydroperoxide absorbance | Potency, µM (series often up to 57.1 µM), for inactives: top-dose activity change, negative = inhibition, actives largely listed as inhibitors | 0.56% of 110,000 active; also: potency is read from the fitted curve at half-maximal effect; nearly all actives have a fitted effect of over 60% in size
# Target sequence (O15296 whole entry, looked up): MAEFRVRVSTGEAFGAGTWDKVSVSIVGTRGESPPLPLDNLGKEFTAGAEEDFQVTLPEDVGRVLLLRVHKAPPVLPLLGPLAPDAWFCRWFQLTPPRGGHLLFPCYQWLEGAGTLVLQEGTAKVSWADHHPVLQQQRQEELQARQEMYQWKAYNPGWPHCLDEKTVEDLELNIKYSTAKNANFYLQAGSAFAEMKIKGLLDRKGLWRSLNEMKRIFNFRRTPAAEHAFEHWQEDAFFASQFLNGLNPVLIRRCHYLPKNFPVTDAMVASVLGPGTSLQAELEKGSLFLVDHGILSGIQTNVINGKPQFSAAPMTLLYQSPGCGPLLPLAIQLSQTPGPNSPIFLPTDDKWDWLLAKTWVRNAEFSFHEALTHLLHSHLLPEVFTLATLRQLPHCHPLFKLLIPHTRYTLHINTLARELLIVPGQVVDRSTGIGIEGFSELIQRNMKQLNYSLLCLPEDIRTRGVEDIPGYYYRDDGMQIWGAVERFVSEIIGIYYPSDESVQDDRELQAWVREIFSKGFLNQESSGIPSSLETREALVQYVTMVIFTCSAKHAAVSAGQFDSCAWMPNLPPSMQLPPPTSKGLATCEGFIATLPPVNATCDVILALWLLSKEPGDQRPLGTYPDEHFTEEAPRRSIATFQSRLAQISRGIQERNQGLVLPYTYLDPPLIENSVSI
#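 Enzyme 50 nM, AA 45 uM, 25 mM Hepes pH 7.5 + 0.01% Triton X-100; cpd preinc 15 min RT, rxn 90 min RT; stop/detect with 200 uM XO + 300 uM Fe(II) in 50 mM H2SO4, 30 min; A573/A405.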
# PNC assembly inh – blocks assembly of the perinucleolar compartment. PC3M PTB-GFP, PNC prevalence imaging, 16 h; active compounds read low. AID 2417. activity change (PNC), negative = inhibition, % at 10 µM. 3.1% of 140,000 active;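 active = readout at or below -70, meaning at least 70% loss of cells showing the perinucleolar compartment, a nuclear body marking cancer cells; inconclusive = readout between -30 and a set limit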;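 also: plate controls were DMSO wells for no effect and camptothecin positive control wells for full effect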
#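 Read-out is percentage of cells bearing a perinucleolar compartment, from automated 20x imaging of fixed, Hoechst-stained PC3M PTB-GFP cells. Cells were seeded 4 h, then exposed 16 h to compound (23 nl of library stock) in duplicate plates.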
# * hit, by the source's call; ? = inconclusive; . = no result shown; [ ] = remark or other dose. Many of the other results were omitted from the sample, so hits are more common in it than they were. Unless noted, calls follow the shape of the dose curve; as a rule, active = well fitted curve in the direction sought with a large enough effect; inconclusive = small, poorly fitted or top-dose-only effect, or another doubt; inactive = no such curve, though single readings can be large; an effect the other way counts as inactive or inconclusive. Unless noted, % is scaled to controls: 0 for no effect and ±100 for the full control effect.
SMILES,IMPase cell inh,IMPase Li inh,ALOX12 inhib,15-hLO-2 inh,PNC assembly inh
CC1(OC(=O)c2cnc3ccccc3n2)C(=O)C=C2C=C(c3ccsc3)OC=C2C1=O (stereo not given),.,15.4%,8.4%,.,.
O=C(O)c1cc(-c2ccccc2)nc2ccccc12,.,-10.8%,-3.8%,.,10.8
CCOc1ccc(S(=O)(=O)NCc2csc(C)n2)cc1,8.6,29.1%[38.3 µM],-7.0%,1.5%,-90.7*
N#C/C(=C\c1c(N2CCCCC2)nc2ccccn2c1=O)C(=O)NC1CCS(=O)(=O)C1 (stereo not given),.,-1.6%,-2.1%,.,0.1
Cn1c(=O)c(CCc2ccccc2)nc2cnc(Oc3ccccc3)nc21,.,2.6%,-2.3%,4.3%,.
CCOC(=O)c1[nH]c2c(c1C)C(=O)CC(c1ccc(F)cc1)C2 (stereo not given),3.1,11.9%[38.3 µM],1.2%,-4.8%,-94.6*
CCCCCCCCCCCC1=C(O)C(=O)C=C(O)C1=O,24.9,29.1%,8.91µM*,31.6µM*,.
CCN(CC)CC(O)COc1ccccc1C(=O)CCc1ccccc1 (stereo not given),24.8,.,6.5%,27.2%,-86.0*
CCCS(=O)(=O)N1CCN(C(=O)COc2ccccc2)CC1,1.0,31.8%[38.3 µM],5.8%,0.3%,?
CC(C)(C)c1ccc(C(=O)NC(=S)Nc2ccc(N3CCOCC3)cc2)cc1,.,24.0%,0.9%,.,-123.3*
COc1ccc(Cl)cc1NC(=O)N1CCN(C2CCCCC2)CC1,1.7,31.3%[38.3 µM],1.3%,13.9%,-88.2*
CCn1c(SCC(=O)NCc2ccco2)nc2ccccc2c1=O,.,4.0%,.,.,.
COc1cc(C(=O)OCCNC(=O)c2ccncc2)cc(OC)c1OC,4.9,2.4%,2.4%,.,-110.8*
Cn1c(SCC(=O)NCc2ccco2)nc2ccccc2c1=O,-1.2,22.5%[38.3 µM],-7.1%,4.2%,-19.5
Cc1ccc(SCc2ccc(C(=O)Nc3ccccc3C(=O)NC(C)C)cc2)cc1,-19.4,.,-0.6%,.,-87.5*
CC(=O)c1c(C)nc(-c2ccc(Cl)cc2Cl)n1O,-6.8,3.8%,-8.5%,.,-100.0*
CCOC(=O)N1CCC(N2CC34C=CC(O3)C(C(=O)O)C4C2=O)CC1 (stereo not given),9.4,16.8%[38.3 µM],-4.1%,0.5%,-108.4*
N#CC1=C(N)OC2=C(CCc3ccccc32)C1c1ccccc1 (stereo not given),.,9.7%,1.1%,.,-82.6*
Cn1c(Oc2ccc(Cl)cc2)nc2c1c(=O)n(Cc1ccc(F)cc1)c(=O)n2C,-2.4,.,.,.,.
O=S(NCc1ccccc1)C12CC3CC(CC(C3)C1)C2 (stereo not given),10.2,19.8%[38.3 µM],-5.3%,1.7%,-14.1
O=C(N/N=C/c1ccc(O)cc1)c1[nH]c2ccc(Br)cc2c1-c1ccccc1,.,3.0%,-12.3%,.,-5.3
COc1ccc(NC(=O)N2CCCC3(CCN(C(C)=O)CC3)C2)cc1,.,1.1%,-2.5%,8.5%,.
CCC(C)NC(=O)CSC1=Nc2ccccc2C2=NC(CC(=O)NCc3ccccc3)C(=O)N12 (stereo not given),?,-6.4%,1.7%,.,-100.0*
CC1CCc2c(sc(NC(=O)CCCOc3ccc(C(C)(C)C)cc3)c2C(N)=O)C1 (stereo not given),2.0,.,.,.,.
Cc1c(C(=O)OCC(C)C)[nH]c2c1C(=O)CC(c1cccs1)C2 (stereo not given),-0.1,11.2%[38.3 µM],2.3%,-8.9%,-88.2*
SMILES,IMPase cell inh,IMPase Li inh,ALOX12 inhib,15-hLO-2 inh,PNC assembly inh
COc1cc(O)c(NC(C)=O)c2nonc12,19.2,31.0%[38.3 µM],-6.0%,-21.4%,-87.8*
CC1CCc2c(sc3nnn(Cc4ccc(F)cc4)c(=O)c23)C1 (stereo not given),4.1,.,.,.,.
O=C(O)Cc1sc(-c2ccccc2Cl)nc1-c1ccccc1,.,5.01µM*,.,.,.
Cc1ccc(NC(=O)CSc2nc3ccccc3c3nc4ccccc4n23)cc1,-19.5,8.1%[38.3 µM],-3.0%,?,-107.5*
CN(C)CCOc1ncnc2c1oc1ccccc12,10.0,14.7%[38.3 µM],7.5%,3.0%,-111.7*
CNC(=S)Nc1cc(C(F)(F)F)ccc1Cl,.,3.0%,-0.9%,.,-86.3*
